MARV entry inh: qHTS for inhibitors of binding or entry into cells for Marburg Virus; Potency, µM (series often up to 37.8 µM), actives largely listed as inhibitors; 1.8% of 300,000 active; Marburg virus pseudotyped entry inhibition, cell reporter; calls by dose curve; tested in HEK293 cells
Lassa entry inh: qHTS for Inhibitors of binding or entry into cells for Lassa Virus; Lassa virus pseudotype entry inhibition, cell reporter; Potency, µM (series often up to 37.9 µM), hits mostly inhibitors; 1.2% of 300,000 active; calls by dose curve; tested in HEK293 cells; note: nearly all actives have a fitted effect of over 50% in size
Cycloheximide cs: Cycloheximide Counterscreen for Small Molecule Inhibitors of Shiga Toxin. cell reporter, cycloheximide protein synthesis inhibition counterscreen. max response, %. 12% of 300,000 active. AID 2314, 2010; in the data active = max response mostly above about 13%, no sharp cut-off; inactive = mostly below about 14%; note: read at 38.3 µM for the half of the compounds with a filed dose
Shiga toxin inh: A qHTS for Small Molecule Inhibitors of Shiga Toxin. Vero cells, Shiga toxin protein synthesis inhibition reporter. inhibition, % at 38.7 µM. 9.2% of 290,000 active; in the data active = inhibition mostly above about 28%, no sharp cut-off; inactive = mostly below about 43%
Hits are given with their value; - = inactive; ? = inconclusive; . = no result given; + = active, no number. Only some compounds are listed: those with a hit (about 12% of all), similar ones and a draw of the others.

SMILES | MARV entry inh | Lassa entry inh | Cycloheximide cs | Shiga toxin inh
C=CCN(CC=C)C(=O)c1ccc(OC2CCN(Cc3ccccn3)CC2)cc1 | - | - | - | -
O=C(COC(=O)c1ccc[nH]c1=O)NCCc1ccc(Cl)cc1Cl | . | . | 79.3 | 98.3
O=C(NC(CC1=CCCCC1)c1ccccc1)C(F)(F)F (stereo not drawn) | - | ? | . | .
COc1ccc(-c2cc(C(F)(F)F)n3ncc(C(=O)O)c3n2)cc1OC | - | - | 25 | -
COc1ccc(-c2ccc(-c3noc(-c4ccccc4OC)n3)c(OC)n2)cc1 | - | - | - | -
O=C(/C=C/c1ccccc1)NC(=S)Nc1ccc(N2CCOCC2)cc1 | - | - | - | -
CC(C)(C)c1cc(OC(=O)c2ccccc2F)ccc1O | ? | - | - | 33
O=C(O)CCC(=O)Nc1ccc(C(=O)OCC(=O)c2ccc(Cl)cc2)cc1 | - | - | 15 | -
O=C(c1ccc2c(c1)OCO2)N1CCN(c2cccc(C(F)(F)F)c2)CC1 | ? | ? | - | -
Cc1ccc2[nH]c3c(c2c1)CCC[C@H]3C(N)=O | - | . | . | .
O=Cc1ccc(OCc2ccc3ccccc3c2)cc1 | ? | ? | 54 | .
Cc1nc(/C(N)=N/OC(=O)c2ccc(Cl)cc2)c(C(F)(F)F)o1 | . | . | 45.8 | 45.9
COc1ccc(NC(=O)c2ccc(NC(=O)C(C)C)cc2)c([N+](=O)[O-])c1 | - | ? | - | -
O=C1NC(=S)N/C1=C\c1cccnc1 | . | . | - | -
O=C(N/N=C/c1ccc2c(c1)OCO2)c1ccccn1 | ? | ? | 39.5 | 92.9
COc1cccc(/C=N\NC(=O)c2ccc(Cn3cc(Br)c([N+](=O)[O-])n3)o2)c1O | 3.98µM | 6.31µM | 43.5 | 56.4
O=C(Nc1cccc([N+](=O)[O-])c1)c1cc(S(=O)(=O)N2CCOCC2)cs1 | - | - | - | -
C/C(=C\CNc1ncnc2c1ncn2[C@@H]1O[C@H](CO)[C@@H](O)[C@H]1O)CO | . | . | - | -
COc1cccc(OCCn2cc(C=O)c3ccccc32)c1 | ? | ? | 23 | .
O=C(CCN1C(=O)c2ccccc2S1(=O)=O)NCc1ccccc1 | - | - | . | .
Cc1ccn2cc(-c3cccc(S(=O)(=O)N4CCCCC4)c3)nc2c1 | ? | - | 20.6 | -
CCOc1ccc(NC(=O)CNC(=O)c2nn(-c3ccc(OC)cc3)c(=O)c3ccccc23)cc1 | - | . | - | -
CCOc1cccc(NC(=O)C(Cc2cccs2)c2nn[nH]n2)c1 (stereo not drawn) | - | - | - | -
O=C(NCc1ccccn1)[C@@H]1C[C@H]1[C@@H](NP(=O)(c1ccccc1)c1ccccc1)c1ccccc1 | - | 6.51µM | - | -
COc1ccc2[nH]c3c(NCCCN4CCCC4=O)ncnc3c2c1 | - | - | - | -
SMILES | MARV entry inh | Lassa entry inh | Cycloheximide cs | Shiga toxin inh
C/C(=N\Nc1nc2ccccc2[nH]1)c1ccc(N2CCOCC2)cc1 | ? | 10µM | 40.0 | 60.6
COc1ccc(OCc2cccc(C(=O)Nn3cc([N+](=O)[O-])cn3)c2)cc1 | ? | ? | - | -
Oc1ccc(F)cc1-c1cc(-c2ccc3c(c2)OCCO3)n[nH]1 | ? | ? | 42 | 90
CCN1CCN(C(=O)c2ccccc2N(Cc2ccccc2)S(=O)(=O)c2ccc(C)cc2)CC1 | 5.8µM | ? | - | -
CC(C)COc1ccc(C(=O)Nc2ccccc2[N+](=O)[O-])cc1 | ? | ? | 53 | +
NCC1OC(O[C@H]2[C@H](O)[C@@H](OC3C(O)C(N)CC(N)C3OC3OC(CO)C(O)C(O)C3N)O[C@@H]2CO)C(N)C(O)C1O (stereo partly drawn) | - | - | . | .
COc1cccc(/C=N/NC(=O)COc2cccc3cccnc23)c1O | ? | ? | - | 32
CC(C)N1C(=O)S/C(=C/c2cccnc2)C1=O | - | - | 19.9 | -
CC1CC(OC(=O)C2CCN(S(=O)(=O)c3ccc(F)cc3)CC2)C(=O)O1 (stereo not drawn) | - | - | . | .
CN(C(=O)CNC(=O)OCc1ccccc1)c1ccc(Br)cc1C(=O)c1ccccc1Cl | 5.8µM | ? | - | -
CCc1ccc(CNC(=O)CCc2nnc(Cc3cccc(C(F)(F)F)c3)o2)nc1 | . | . | - | -
CC(=O)Nc1ccccc1OCC(=O)c1cc(C)n(Cc2cccs2)c1C | ? | - | 66.3 | 126.7
CSc1ccccc1N=CC1=C(O)CC(C)(C)CC1=O | - | - | - | -
COc1ccccc1N1CCN(C(=O)CSc2ncccc2-c2nc3ccccc3[nH]2)CC1 | ? | - | 21 | -
CC1(O)CC2CC1C(C(=O)O)C2C(=O)O (stereo not drawn) | - | - | . | .
COc1cc(C)c(C)cc1S(=O)(=O)NC1CC(C)(C)NC(C)(C)C1 | - | - | - | -

From PubChem
